According to publication PMC12136788:
In all, about 5,800 sequences were measured (“enrichment r”: median about 0.68, highest 2% from about 11 on). A selection follows.

T1: UNK ZnF1-6 (called full-length) (human, UniProt Q9C0B0 30-357)
T1 sequence: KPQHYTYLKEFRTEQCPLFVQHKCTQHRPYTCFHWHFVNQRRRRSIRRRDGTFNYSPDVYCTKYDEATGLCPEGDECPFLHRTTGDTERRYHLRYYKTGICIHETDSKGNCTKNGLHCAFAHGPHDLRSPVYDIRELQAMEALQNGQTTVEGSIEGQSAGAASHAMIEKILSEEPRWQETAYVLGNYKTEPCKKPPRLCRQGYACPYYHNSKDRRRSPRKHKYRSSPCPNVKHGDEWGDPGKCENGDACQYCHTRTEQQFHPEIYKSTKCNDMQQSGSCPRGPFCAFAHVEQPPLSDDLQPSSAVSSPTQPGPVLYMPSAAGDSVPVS

B1: chr8:143915815:143915916:-|3pUTR|ENSG00000178209|msi1|FALSE|unique (ssRNA)
RNA: GGGAGUUCUACAGUCCGACGAUCGCCAGGUGCCUUGGAGGGUCCCAAGCUGGGCCCCAGCCCACCCUCCUGUCUUCCCAGGGUAGCCCGCCUGCCAGUCCUAGCUGCACAGGGCAGCUGGGCCCAACCCUGUCUGUAGAGGGCCAACAGAGGAUUGAGCAUCA
B2: chr1:17067933:17068034:-|3pUTR|ENSG00000117115|msi1|total|mutant (ssRNA)
RNA: GGGAGUUCUACAGUCCGACGAUCACAUAAGGACCCUGGCCUACCCUCCAGCCCAACAGCCAGUUCUGGGUCAGCUGCCAACUCCGGGGUGGUUUGAUUAUCCCAUUGAAAUUCACCAGUGCCUUUGCCAAAGACCCUCUCAUUCAACAGAGGAUUGAGCAUCA
B3: chr22:31279490:31279591:+|3pUTR|ENSG00000182541|msi1|FALSE|unique (ssRNA)
RNA: GGGAGUUCUACAGUCCGACGAUCAGCAGCUUGGGCUGGGAAGAGGUGGUGGCAGAGUCUCAAAGCUGAGAUGCUGAGAGAGAUAGCUCCCUGAGCUGGGCCAUCUGACUUCUACCUCCCAUGUUUGCUCUCCCAACUCAUUAGCAACAGAGGAUUGAGCAUCA
B4: chr1:193029531:193029688:-|CDS|ENSG00000116750|unk|total|mutant (ssRNA)
RNA: GGGAGUUCUACAGUCCGACGAUCUUGAUAUCUUCACUUUUAUAUUUUACCGGUAAUUAAUAAUGCUUGUGCUACUCAAGCCACCGUGAGUGUGUUACUGAACUGUACCCACCAGGAUGUCCAUUCCGGCGAGACAUUAUCAGACAACAGAGGAUUGAGCAUCA
B5: ENSG00000099250:stop:overlap|stop_codon|ENSG00000099250|stop_codon|NA|stop_codon (ssRNA)
RNA: GGGAGUUCUACAGUCCGACGAUCCAAUUCACGGAGAAAUGUGGUCAUCUGGAAAAGGAGUCUGCUCCCUGGAUGCGAAUCUGUAGCCUGGAUUCUGGAAGGCGAUGCUGAUUUAGGAGGUGGAGUGAAUGGAGAAUUGAAAAGCAACAGAGGAUUGAGCAUCA
B6: chr12:10081268:10081413:-|three_prime_utr|ENSG00000150048|control|control|control (ssRNA)
RNA: GGGAGUUCUACAGUCCGACGAUCUCAGUACUACCAGCUCUCCAAUACUGGUCAAGACACCAUUUCUCAAAUGGAAGAAAGAUUAGGAAAUACGUCCCAAGAGUUGCAAUCUCUUCAAGUCCAGAAUAUAAAGCUUGCAGGAAGCAACAGAGGAUUGAGCAUCA
B7: chr15:63774837:63774950:-|CDS|ENSG00000103657|unk|total|mutant (ssRNA)
RNA: GGGAGUUCUACAGUCCGACGAUCGUAACAACAUUUCUUAAAGGAGUCACUAUUCCUAAUUCUGGGGCAGACACUUCCGGUCGCCGAUCCGCUUCUGAGUUGCUGCUUGGUUUGGCAGCUCAACGAGGCUCAUUGCGAUAUCUUCAACAGAGGAUUGAGCAUCA
B8: ENSG00000086827:stop:overlap|stop_codon|ENSG00000086827|stop_codon|NA|stop_codon (ssRNA)
RNA: GGGAGUUCUACAGUCCGACGAUCUAAUUCGUGCCUUGUUUCAGAACACAGAAAGAAGAGCAGCUGCCCUUGCUAAAAUUAAAUAGCUCCAUCUUCUUAAGAAAGCUAUGUCUUGAAUAUGUGGAUUCUUCCCUUGGCAUAAUUCAACAGAGGAUUGAGCAUCA
B9: chr10:27397735:27399240:-|CDS|ENSG00000182077|control|control|control (ssRNA)
RNA: GGGAGUUCUACAGUCCGACGAUCUCUUCUAGGCUACCCAGUGUUACAAAGUGCAAUUUCAACAAUAAUAGGGGUGUGUGUUUUAGCUGCAGCGAAAGCAUACAUCUUCAGAACAUUUUUUAAGAUUAUGUUUCUUGUUAUGAUCAACAGAGGAUUGAGCAUCA
B10: ENSG00000124766:be:win_3751|3pUTR|ENSG00000124766|bound_else_gene|NA|bound_elsewhere_windowed (ssRNA)
RNA: GGGAGUUCUACAGUCCGACGAUCUUGUACAUUUAAGUCUGUAUUAUAAUAAGCAAAAAGAUUGUGUGUAUGUAUGUUUAAUAUAACAUGACAGGCACUAGGACGUCUGCCUUUUUAAGGCAGUUCCGUUAAGGGUUUUUGUUUCAACAGAGGAUUGAGCAUCA
B11: chr13:45957189:45957298:-|CDS|ENSG00000123200|unk|total|mutant (ssRNA)
RNA: GGGAGUUCUACAGUCCGACGAUCUGUUUUUGUUUUCUUCAAACCGGGCACCAUAAAACAAGCUUACACGAGUGCUCCAAUGGCCGACAAUGAAUUACUUCGAUUGAGUCUUCGGUUAUUUAAGCGGAAGACUACUUGCCAUGCCAACAGAGGAUUGAGCAUCA
B12: chrX:130230552:130230660:-|CDS|ENSG00000056277|unk|total|mutant (ssRNA)
RNA: GGGAGUUCUACAGUCCGACGAUCAUCAGAACGUCCAUGUGAUGAAGACAAGACUGAUUCAGAGACAGGAAAGUUGAUCAUGUCCGUCAAUGAGUUUUAUUAUGGAAGGCAUGAAGGAGUCACUGAGAAAGAGCCAAAGACUUACAACAGAGGAUUGAGCAUCA
B13: ENSG00000107863:be:win_2551|CDS|ENSG00000107863|bound_else_gene|NA|bound_elsewhere_windowed (ssRNA)
RNA: GGGAGUUCUACAGUCCGACGAUCUUAAUUCGCCGUCAGCUCUCACAUGACCACGAAUCUGUUGGCCCUCCUAGCCUGGAUGCUCAGCCCAACUCAAAGACAGAAAGAUCAAAAUCAUAUGAUGAGGGUCUGGAUGAUUACAGACAACAGAGGAUUGAGCAUCA
B14: chr20:57651677:57651767:-|3pUTR|ENSG00000124225|msi1_unk|FALSE|overlapping (ssRNA)
RNA: GGGAGUUCUACAGUCCGACGAUCGUUGAGCUGUGUCUUGAAGGCAAAAGAAAAAAAAUUUCUACAGUAGUCUUUCUUGUUUCUAGUUGAGCUGCGUGCGUGAAUGCUUAUUUUCUUUUGUUUAUGAUAAUUUCACUUAACUUUCAACAGAGGAUUGAGCAUCA

target: T1, UNK ZnF1-6 (called full-length); assay: nsRBNS (natural sequence RNA bind-n-seq); RBNS binding buffer (assumed for nsRBNS): 25 mM Tris pH 7.5, 150 mM KCl, 3 mM MgCl2, 0.01% Triton X-100, 500 ug/ml BSA, 20 U/ml SUPERase-In, 4 C; UNK is unkempt and MSI1 is Musashi-1; names of the RNAs are library labels; protein concentration not given here; high values mean tight binding

| Binder | binding signal [enrichment R] |
| --- | --- |
| B1 | 1.03 |
| B2 | 0.749 |
| B3 | 0.852 |
| B4 | 0.805 |
| B5 | 0.76 |
| B6 | 0.413 |
| B7 | 0.574 |
| B8 | 1.49 |
| B9 | 0.38 |
| B10 | 0.359 |
| B11 | 0.325 |
| B12 | 0.608 |
| B13 | 0.436 |
| B14 | 1.22 |
